# In PubChem BioAssay (NCATS):
# Inconclusive results are not listed. Calls of active or inactive are those of the source. Calls come from the whole dose curve; as a rule, active = well fitted cell-killing curve with a large enough effect; inconclusive = small, poorly fitted or top-dose-only effect, or effect the other way; inactive = flat fitted curve, though single readings scatter. Where a SMILES comes first, the peptide text is derived from it. The star is where a group is joined. Hexanoyl = CCCCCC(=O)*
# System: Tov112D
# Assay: Primary qHTS to identify gynecologic anti-cancer compounds using libraries of approved drugs and bioactive compounds (AID 1345084); note: nearly all actives have a fitted effect of over 55% in size
# Conditions: Gynecologic cancer cell panel viability, ATPlite luminescence, 48 h; series mostly up to 57.5 µM; activity change, negative = cytotoxicity: at the top concentration
# In short: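 ATP-based viability (ATPlite), 1,000 cells/well, 16 h pre-incubation, 48 h compound at 37 C, 5% CO2, 15 min RT before read.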
# % is set by controls: 0 for no effect and ±100 for the full control effect.
row,Compound,"activity change, negative = cytotoxicity"
1,COc1cc(O)c2c(c1)C1(OC2=O)C(C)=CC(=O)C1O (centres undefined),-2.63% (inactive)
2,CC1CCC2(NC1)OC1C(O)C3C4CCC5CC(O[C@@H]6O[C@H](CO)[C@@H](O)[C@H](O)[C@H]6O[C@@H]6O[C@@H](C)[C@H](O)[C@@H](O)[C@H]6O)CCC5(C)C4CCC3(C)C1C2C (some centres undefined),-4.03% [at 25.3 µM] (inactive)
3,Cc1c(C)c(NCC(=O)N(C)C2CCN(Cc3ccc(C(N)=O)cc3)CC2)c(C)c(C)c1N,3.41% (inactive)
4,CC1(C(=O)O)CCCC2(C)C3CCC4CC3(CCC12)CC4(O)CO (centres undefined),-10.8% [at 38.5 µM] (inactive)
5,CCCN(CCN1CCN(c2ccccc2OC)CC1)C1CCc2ncsc2C1 (centres undefined),-3.59% (inactive)
6,CC/C=C\CC1C(CC(=O)O)CCC1OC1OC(CO)C(O)C(O)C1O (centres undefined),6.17% [at 38.5 µM] (inactive)
7,CCN1CCN(C(=O)N[C@@H](C(=O)N[C@@H]2C(=O)N3[C@@H]2SC(C)(C)[C@@H]3C(=O)O)c2ccccc2)C(=O)C1=O,17.8% (inactive)
8,H-DPPDPDRFYGMM-NH2,6.86% [at 25.3 µM] (inactive)
9,C/C=C(\C)C1C(C)=CC2CCC(OS(=O)(=O)O)C(C)C2C1/C=C/C=C/C(=O)O (centres undefined),-2.35% [at 25.3 µM] (inactive)
10,CC(=O)NC(Cc1c[nH]c2ccccc(=O)c12)C(=O)O (centres undefined),-2.16% (inactive)
11,O=C(Cn1c2ccccc2c2nc3n(c(=O)c21)CCS3)N1CCCC1,16.4% (inactive)
12,Nc1nc2c(nc(Sc3ccc(Cl)cc3)n2[C@@H]2O[C@@H]3COP(=O)(O)O[C@H]3[C@H]2O)c(=O)[nH]1,12% (inactive)
13,C/C=C/C=C/C=C/C(=O)O[C@@H]1C=C(CO)[C@](O)(CO)[C@@]2(C)CCCC(C)(C)[C@H]12,4.31% [at 38.5 µM] (inactive)
14,CCOc1ccc(-c2cc(NC(=O)c3c(F)cccc3F)c(C(=O)O)s2)cc1,5.4% (inactive)
15,Cc1ccccc1NC(=O)Nc1ccc(CN2C(=O)N([C@@H](CC(C)C)C(=O)N[C@@H](CC(=O)O)c3ccccc3)C(=O)C2(C)C)cc1,14.7% (inactive)
16,CC1=C[C@H](O)[C@H]2C(C)(C)CCC[C@]2(C)[C@@]1(O)CO,10.4% (inactive)
17,CC(=O)OC1(C)CC(O)C2(O)C=COC(OC3OC(CO)C(O)C(O)C3O)C12 (centres undefined),-0.718% [at 25.3 µM] (inactive)
18,CCC(C)C1NC(=O)C2C(C)CCN2C(=O)C(CC(O)CO)OC(=O)CCNC(=O)C(C)N(C)C(=O)C(C(C)C)N(C)C1=O (centres undefined),-4.01% [at 25.3 µM] (inactive)
19,CCCCCC(=O)N1CCC[C@H]1C(=O)N[C@@H](Cc1ccc(O)cc1)C(=O)OC (Hexanoyl-Pro-Tyr-OMe),-2.57% (inactive)
20,COc1ccc(C(=O)NCc2cc(C(C)C)no2)cc1OC1CCN(C)CC1,1.05% (inactive)

row,Compound,"activity change, negative = cytotoxicity"
1,Cc1nc2ccccc2c(-c2ccc3c4c(ccnc24)CCO3)c1[C@H](OC(C)(C)C)C(=O)O,7.64% (inactive)
2,O=C(O)Cn1nnc(-c2ccc(CN(CCCCOc3ccc(CN4CCCC4)cc3)CCc3ccccc3)cc2)n1,12% (inactive)
3,COc1cc(Nc2ccc([N+](=O)[O-])cc2C(=O)O)cc2ccccc12,1.86% (inactive)
4,Nc1c(-c2ccccc2)nc(Cl)c2c(O)n[nH]c(=O)c12,20.3% (inactive)
5,O=C(O)c1cccc(CN2C(=O)/C(=C(\c3ccccc3)c3ccc(Cl)cc3)c3ccccc32)c1,-1.03% (inactive)
6,Cc1cc(O[C@@H]2O[C@H](COC(=O)CC(=O)O)[C@@H](O)[C@H](O)[C@H]2O)c(C(C)C)cc1O,-19.8% [at 25.3 µM] (inactive)
7,CC1(C)C[C@H]2C=C(C=O)[C@]3(C(=O)O)C[C@]3(C)[C@H]2C1,-5.51% (inactive)
8,COc1c(-c2ccc(O)cc2)cc(OC)c2c1oc1cc(O)c(OC3OC(CO)C(O)C3O)cc12 (centres undefined),2.6% [at 25.3 µM] (inactive)
9,CC1OC(O[C@@H]2[C@H](O)[C@@H](OC3OC(CO)C(O)C(O)C3O)[C@H](OC(=O)[C@]34CCC(C)(C)C[C@H]3C3=CCC5[C@@]6(C)CC[C@H](O[C@@H]7O[C@H](C(=O)O)[C@@H](O)[C@H](O[C@@H]8OC[C@@H](O)[C@H](O)[C@H]8O)[C@H]7O[C@@H]7O[C@H](CO)[C@H](O)[C@H](O)[C@H]7O)[C@@](C)(C=O)C6CC[C@@]5(C)[C@]3(C)C[C@H]4O)O[C@@H]2C)C(O)C(O)C1OC1OCC(O)C(O)C1O (some centres undefined),1.65% [at 6.55 µM] (inactive)
10,O=c1[nH]ccc2nc(-c3ccc(CN4CCC(c5nc(-c6ccccn6)n[nH]5)CC4)cc3)c(-c3ccccc3)cc12,3.09% (inactive)
11,O=C1C[C@@]2(C(=O)N1)C(=O)N(Cc1ccc(Br)cc1F)C(=O)c1cccn12,7.2% (inactive)
12,C/C=C(\C)C(=O)OC[C@H]1O[C@H](O[C@H]2O[C@H](CO)[C@@H](O)[C@H](O)[C@H]2O[C@@H]2O[C@H](CO)[C@@H](O)[C@H](O)[C@H]2O)[C@H](O[C@@H]2O[C@H](CO)[C@@H](O)[C@H](O)[C@H]2O)[C@@H](O)[C@@H]1O,0.763% [at 25.3 µM] (inactive)
13,CC1(C)CC[C@]2(C(=O)O)CC[C@]3(C)C(=CCC4[C@@]5(C)CC[C@H](O[C@@H]6O[C@H](C(=O)O)[C@@H](O)[C@H](O[C@@H]7O[C@H](CO)[C@H](O)[C@H](O)[C@H]7O)[C@H]6O[C@@H]6O[C@H](CO)[C@@H](O)[C@H](O)[C@H]6O)C(C)(C)C5CC[C@]43C)[C@@H]2C1 (some centres undefined),-3.27% [at 6.55 µM] (inactive)
14,C[C@H]1[C@@H](O)[C@H](O)C2[C@]3(C)C([C@@H](O)[C@H]4OC(=O)[C@@H]1[C@@]24C)[C@](C)(O)C=C[C@H]3O[C@@H]1O[C@H](CO)[C@@H](O)[C@H](O)[C@H]1O (some centres undefined),11.7% [at 25.3 µM] (inactive)
15,CCCCNc1nc(N)c2[nH]c(=O)n(Cc3ccc(OCCN(C)C)nc3)c2n1,14.8% (inactive)
16,CSCC1OC(n2cnc3c(N)ncnc32)C(O)C1O (centres undefined),4.42% (inactive)
17,C[C@]1(O)CC[C@@H]2C(C(=O)O)=CO[C@@H](O[C@@H]3O[C@H](CO)[C@@H](O)[C@H](O)[C@H]3O)[C@@H]21,1.4% [at 38.5 µM] (inactive)
18,C[C@@H]1C[C@H]2OC(=O)[C@@]3(C)CCC[C@](C)(C23)[C@@]1(O)CCC1=CC(=O)OC1O (some centres undefined),5.64% [at 38.5 µM] (inactive)
19,NC(=O)NCCCC(NC(=O)Cc1ccccc1)C(=O)O (centres undefined),5.35% (inactive)
